pPAFAH inh = pPAFAH enzyme inhibitors, primary screen, biochemical, fluorescence polarization, human | recombinant pPAFAH, FP-rhodamine probe fluorescence polarization | inhibition, % at 3.39 µM | 330,000 compounds, 1.5% hits | AID 463082, 2010;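 active = inhibition above the mean inhibition across the screen plus 3 SD, cut at about 25% in these data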;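 also: inhibitors block binding of the rhodamine activity-based probe so polarization drops; 0% = enzyme with DMSO and 100% = wells lacking pPAFAH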
PP1 counter = PP1-alpha phosphatase inhibitors, primary screen, counter-screen for PP5 inhibitor project, biochemical, fluorescence, OMFP substrate, single point; 320,000 compounds, 0.9% hits; purified PP1alpha; inhibition, % at 6.7 µM; AID 2235, 2010;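 active = inhibition above the mean inhibition of all tested compounds plus 3 SD, computed separately for each screening campaign, cut at about 15% in these data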
PAFAH1B2 FP inh = PAFAH1B2 enzyme inhibitors, primary screen, biochemical, fluorescence polarization, human | Platelet-activating factor acetylhydrolase IB subunit alpha2 (Homo sapiens), P68402 | recombinant PAFAH1B2, FP-rhodamine activity probe | inhibition, % at 3.39 µM | 340,000 compounds, 1.2% hits | AID 492953, 2010;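 active = inhibition above the mean of all tested compounds plus 3 SD, cut at about 24% in these data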;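 also: 0% = enzyme with DMSO and 100% = wells lacking PAFAH1B2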
Target sequence (P68402 whole entry, looked up): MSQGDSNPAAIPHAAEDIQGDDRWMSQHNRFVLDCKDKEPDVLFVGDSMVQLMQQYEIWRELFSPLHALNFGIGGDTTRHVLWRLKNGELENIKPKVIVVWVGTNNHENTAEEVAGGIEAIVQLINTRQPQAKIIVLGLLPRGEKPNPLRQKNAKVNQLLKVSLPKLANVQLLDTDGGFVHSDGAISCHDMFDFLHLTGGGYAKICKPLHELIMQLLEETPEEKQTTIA
PP5 inh = PP5 phosphatase inhibitors, primary screen, biochemical, fluorescence. purified PP5c, OMFP substrate fluorescence. 320,000 compounds, 0.18% hits. Serine/threonine-protein phosphatase 5 (Homo sapiens), P53041. inhibition, % at 6.7 µM;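 active = inhibition above the campaign's mean inhibition across all tested compounds plus 3 SD, cut at about 9.5% in these data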;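 also: 0% = DMSO only and 100% = 100 µM cantharidin control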
Target sequence (P53041 whole entry, looked up): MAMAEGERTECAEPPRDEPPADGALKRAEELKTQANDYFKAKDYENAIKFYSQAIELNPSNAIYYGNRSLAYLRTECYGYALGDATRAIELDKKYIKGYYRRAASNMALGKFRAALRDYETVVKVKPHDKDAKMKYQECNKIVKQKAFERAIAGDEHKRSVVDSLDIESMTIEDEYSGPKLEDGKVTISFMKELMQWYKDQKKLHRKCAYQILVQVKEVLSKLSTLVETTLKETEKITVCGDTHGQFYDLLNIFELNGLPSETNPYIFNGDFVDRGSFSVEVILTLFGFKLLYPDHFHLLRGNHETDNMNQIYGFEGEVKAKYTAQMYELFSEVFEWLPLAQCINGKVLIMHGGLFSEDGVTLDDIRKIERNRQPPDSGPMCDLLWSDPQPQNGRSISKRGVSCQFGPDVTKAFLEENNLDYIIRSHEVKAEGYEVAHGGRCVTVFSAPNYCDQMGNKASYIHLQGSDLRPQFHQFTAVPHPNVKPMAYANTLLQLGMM
PAFAH2 FP inh = PAFAH2 enzyme inhibitors, primary screen, biochemical, fluorescence polarization, human; 340,000 compounds, 0.99% hits; AID 492956, 2010; Platelet-activating factor acetylhydrolase 2, cytoplasmic (Homo sapiens), Q99487; recombinant PAFAH2, FP-rhodamine activity probe; inhibition, % at 3.39 µM;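 active = inhibition above the mean over all tested compounds plus 3 SD, cut at about 30% in these data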;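 also: inhibitors block probe labeling of enzyme so polarization drops; 0% = enzyme with DMSO and 100% = wells lacking PAFAH2 protein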
PAFAH1B3 inh = PAFAH1B3 enzyme inhibitors, primary screen, biochemical, fluorescence polarization, human; inhibition, % at 3.39 µM; recombinant PAFAH1B3, FP-rhodamine probe; 340,000 compounds, 0.28% hits; AID 492972, 2010;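 active = inhibition above the screen-wide average of all tested compounds plus 3 SD, cut at about 25% in these data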;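 also: 0% = enzyme with DMSO only and 100% = wells lacking PAFAH1B3 protein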
PP1 confirm = PP1 phosphatase inhibitors, confirmation, biochemical, fluorescence, OMFP substrate, triplicate | 1,900 compounds, 52% hits | purified PP1alpha | inhibition, % at 6.7 µM | shares compounds with PP1 counter;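 active = mean PP1 inhibition above a set limit taken from the earlier primary screen, cut at about 15% in these data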
PP5 counter = PP5 phosphatase inhibition by PP1 hits, confirmation, counter-screen for PP1 inhibitor project, biochemical, fluorescence, triplicate | purified PP5c, OMFP fluorescence | inhibition, % at 6.7 µM | shares compounds with PP1 counter | 1,900 compounds, 4% hits | AID 2360, 2010;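 active = mean PP5 inhibition over triplicate wells above about 9.5% taken from the earlier PP1 screen, limit read from the data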
pPAFAH confirm = pPAFAH (PLA2G7) enzyme inhibitors, confirmation, biochemical, fluorescence polarization, human; shares compounds with pPAFAH inh; recombinant pPAFAH, FP-Rh probe fluorescence polarization; inhibition, % at 3.39 µM; 2,300 compounds, 72% hits; AID 463230, 2010;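 active = mean inhibition of the triplicate above the hit cutoff set for the earlier primary screen, cut at about 25% in these data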;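 also: 0% = enzyme with DMSO and 100% = wells lacking pPAFAH enzyme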
PAFAH1B3 conf FP = PAFAH1B3 enzyme inhibitors, confirmation, biochemical, fluorescence polarization, human; shares compounds with PAFAH1B3 inh; 390 compounds, 30% hits; inhibition, % at 3.39 µM; recombinant PAFAH1B3, FP-Rh activity-based probe;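 active = average inhibition over triplicate runs above the hit cutoff set in the earlier primary screen, cut at about 25% in these data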;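 also: 0% = enzyme with DMSO and 100% = wells lacking PAFAH1B3 protein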
Active calls of the source: *; nt = no result given. An excerpt weighted towards active compounds, which were near 3.4% of everything screened.

SMILES | pPAFAH inh | PP1 counter | PAFAH1B2 FP inh | PP5 inh | PAFAH2 FP inh | PAFAH1B3 inh | PP1 confirm | PP5 counter | others
CC1[C@H]2Cc3ccc(O)cc3[C@]1(C)CCN2C (stereo partly specified) | nt | nt | 3 | nt | -2 | 10 | nt | nt
[Cl][Pt+2][Cl].[NH-]C1CCCCC1[NH-] (stereo unspecified) | -1 | 0 | 1 | 0 | -1 | 8 | nt | nt
CCCC[C@@H](C)C[C@@H](C)C(=O)N(C)[C@@H](CC(C)C)C(=O)N[C@H](C(=O)N(C)[C@H](C(=O)N1C[C@@H](O)C[C@H]1C(=O)N1C(=O)C=C[C@@H]1C)C(C)C)C(C)OC(C)=O (stereo partly specified) | 8 | nt | 9 | nt | 6 | 7 | nt | nt
CCCCn1c(=O)c(C(=O)Nc2ccccc2)c(O)c2ccccc21 | 1 | -2 | 3 | 2 | 4 | 6 | nt | nt
O=C(O)C1C2CCC(O2)C1C(=O)NC1CCCCC1 (stereo unspecified) | 5 | 73* | 4 | 76* | -7 | 0 | 48* | 56*
O=C1NC(=S)N(c2ccc(F)cc2)C(=O)/C1=C/c1ccco1 | 83* | 40* | nt | 0 | nt | nt | 68* | 1
COc1ccc(OC)c(N2C(=O)/C(=C/c3ccco3)C(=O)NC2=S)c1 | 87* | 68* | nt | 0 | nt | nt | 17* | -4
COc1ccc2nc3oc(C(=O)N4CCC5(CC4)OCCO5)cc3cc2c1 | 44* | 2 | 2 | 4 | 4 | 7 | nt | nt | pPAFAH confirm=36*
C=CCN1CC[C@]23c4c5ccc(O)c4OC2C(O)C=CC3[C@H]1C5 (stereo partly specified) | 1 | nt | 5 | nt | 2 | 8 | nt | nt
O=C(Nc1ccc(Cl)cc1)N1CC1 | nt | nt | 6 | nt | -8 | 10 | nt | nt
O=C(O)C1C2CCC(O2)C1C(=O)Nc1ccc(Cl)cc1 (stereo unspecified) | 0 | 63* | nt | 69* | nt | nt | 18* | 26*
O=C(N/N=C/c1c(O)n(CCC2=CCCCC2)c(=S)[nH]c1=O)c1ccccc1 | 52* | 14 | 29* | -1 | -1 | 15 | nt | nt | pPAFAH confirm=42*
O=C(N/N=C/c1c(O)n(CCC2=CCCCC2)c(=O)[nH]c1=O)c1ccccc1 | 10 | 14 | 12 | 4 | 9 | 4 | nt | nt
COc1ccc(OC)c(CC(=O)O)c1 | 1 | -3 | 1 | -4 | 3 | 2 | nt | nt
COc1ccc(NC(=O)C2C3CCC(O3)C2C(=O)O)c(OC)c1 (stereo unspecified) | 0 | 75* | -1 | 76* | 9 | 7 | 29* | 46*
CC(O)C1C=CC=CC(=O)OC2CC3OC4C5OC5(C)C(O)CC4(COC(=O)C(O)C(C)CCO1)C2(C)C31CO1 (stereo unspecified) | nt | nt | 1 | nt | 0 | -5 | nt | nt
CC1Oc2cc3c(-c4c(O)cc(O)c5c(O)c6c(cc45)OC(C)C(C)C6=O)c(O)cc(O)c3c(O)c2C(=O)C1C (stereo unspecified) | 91* | 57* | 52* | 5 | 46* | 60* | 25* | 2
CC(=O)OC1CCC2(C)C(CC(=O)C3C2CCC2(C)C(OC(C)=O)CCC32)C1 (stereo unspecified) | nt | nt | -1 | nt | 1 | 1 | nt | nt
c1cncc(C2Nc3cccc4cccc(c34)N2)c1 | 8 | 23* | 2 | 1 | -1 | 36* | -5 | -1 | PAFAH1B3 conf FP=12
CS(=O)(=O)CCN1CC2CCCC(C2)C1 | nt | nt | 8 | nt | 13 | 6 | nt | nt
CC1=C(C)CC2(CC1)C(=O)NC(=O)NC2=O | nt | nt | 2 | nt | 3 | 7 | nt | nt
CCCCCn1c(=O)c(C(=O)Nc2ccccc2C)c(O)c2ccccc21 | 5 | -2 | -1 | 2 | 0 | 7 | nt | nt
O=S(=O)(O)C(=Cc1ccccc1)c1ccccc1 (tested in a mixture with another compound) | nt | nt | 18 | nt | 5 | 5 | nt | nt
CCCCCCn1c(=O)c(C(=O)Nc2ncccc2C)c(O)c2ccccc21 | 12 | 26* | -3 | 5 | 5 | 3 | 18* | -2
Cc1ccc(C[n+]2c(-c3ccc(C)cc3)cc(-c3ccc(C)cc3)cc2-c2ccc(C)cc2)cc1 | -2 | 24* | -1 | 2 | 6 | 10 | -6 | 1
SMILES | pPAFAH inh | PP1 counter | PAFAH1B2 FP inh | PP5 inh | PAFAH2 FP inh | PAFAH1B3 inh | PP1 confirm | PP5 counter | others
O=C(O)CC1OCC=C2CN3CCC45C6=CC(=O)C(=O)C([N+](=O)[O-])=C6NC4C1C2CC35 (stereo unspecified) | 5 | 33* | 10 | 21* | 9 | 72* | 53* | 2 | PAFAH1B3 conf FP=9
CC1(C(=O)O)CC12c1ccccc1-c1ccccc12 (stereo unspecified) | nt | nt | 4 | nt | 1 | 3 | nt | nt
COc1ccc(OC)c(N2C(=O)NC(=O)/C(=C/c3ccc([N+](=O)[O-])s3)C2=O)c1 | 62* | 0 | 55* | 2 | 66* | 69* | nt | nt | pPAFAH confirm=58*
CCCCn1c(=O)c(C(=O)Nc2ncccc2C)c(O)c2ccccc21 | 3 | 28* | 1 | 2 | -4 | 1 | 26* | -1
Clc1ccc(CSC(Cn2ccnc2)c2ccc(Cl)cc2Cl)cc1 (stereo unspecified) | 1 | 26* | 18 | 5 | -2 | 14 | 20* | 3
CC(=O)O[C@H]1[C@H]2O[C@]23[C@@H]2CC[C@]4(O)C[C@@H](O)CC[C@]4(C)C2CC[C@]3(C)[C@H]1c1ccc(=O)oc1 (stereo partly specified) | -2 | -5 | 0 | -1 | -8 | 15 | nt | nt
O=C(NN=Cc1ccc(N(CCCl)CCCl)cc1)c1cccnc1 | nt | nt | 13 | nt | 5 | 5 | nt | nt
Clc1ccc(COC(Cn2ccnc2)c2ccc(Cl)cc2Cl)cc1 (stereo unspecified) | 6 | 29* | 5 | 2 | -7 | 10 | 20* | 2
CN(C)C1C(=O)C(C(N)=O)=C(O)C2(O)C(=O)C3=C(O)c4c(O)cccc4C(C)(O)C3C(O)C12 (stereo unspecified) | 73* | 33* | 10 | 4 | 26 | 26* | -4 | -4 | pPAFAH confirm=7
